Source: PubChem BioAssay
ALR inh: blocks human ALR sulfhydryl oxidase activity; purified ALR, DTT oxidation, H2O2 HRP-luminol luminescence; inhibition, % (concentration not given with the values); 3.8% of 290,000 active; AID 485317;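 active = mean replicate inhibition above about 79%, with every replicate also reaching it, limit read from the data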
PHOSPHO1 block: inhibitors of human PHOSPHO1 phosphatase | Q8TCT1 | recombinant PHOSPHO1, absorbance phosphatase assay | inhibition, % at 13.3 µM | 1.1% of 290,000 active | AID 1565; in the data active = inhibition above about 60%
Target sequence (Q8TCT1 whole entry, looked up): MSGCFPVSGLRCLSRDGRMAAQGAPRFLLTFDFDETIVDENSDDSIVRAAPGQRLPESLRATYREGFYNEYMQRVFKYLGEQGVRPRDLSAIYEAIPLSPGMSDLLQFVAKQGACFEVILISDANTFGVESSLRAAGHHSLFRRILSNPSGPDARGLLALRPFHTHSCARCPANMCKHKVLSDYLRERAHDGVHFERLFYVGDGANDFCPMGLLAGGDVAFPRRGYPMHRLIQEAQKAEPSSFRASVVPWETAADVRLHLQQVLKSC
H9c2 protect: modulators protecting cardiomyocytes from myocardial damage. protection from H2O2 cell death, % at 20 µM. H9c2 cardiomyocytes, H2O2 injury protection, ATPLite, 2 h. AID 588492. 0.63% of 360,000 active;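 active = compounds giving at least 50% protection of heart cells from peroxide-induced death in the single-dose screen, raw or plate-pattern-corrected value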;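 note: 0% = DMSO wells with peroxide and 100% = DMSO wells without peroxide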
M18AAP inhibitor: blocks P. falciparum M18 aspartyl aminopeptidase. recombinant PfM18AAP, H-Glu-NHMec fluorogenic cleavage. inhibition, % at 7.35 µM. 1.2% of 290,000 active;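 active = inhibition above the campaign mean inhibition over all tested compounds plus 3 SD, cut at about 28% in these data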;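 note: 0% = plate median of test compound wells and 100% = 2 mM ZnCl2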
PfG6PD inh: PfG6PD (Plasmodium falciparum) enzyme inhibition; inhibition, % at 20 µM; 0.78% of 350,000 active; PfGluPho enzyme, NADPH resazurin-diaphorase fluorescence;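 active = inhibition reaching at least a set limit at 20 µM in the primary screen, cut at about 59% in these data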;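 note: 0% = DMSO wells with substrate and 100% = DMSO wells lacking glucose-6-phosphate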
Numbers without * were called inactive; . = no result shown. Shown are actives, neighbours in structure and some others; about 5.6% of the full set was active somewhere.

SMILES	ALR inh	PHOSPHO1 block	H9c2 protect	M18AAP inhibitor	PfG6PD inh
Cc1ccc(C)c(S(=O)(=O)N(C(=O)c2ccncc2)c2ccc(OC(=O)c3ccncc3)cc2)c1	-5	17	53*	-12	-12
CN(C)c1ccccc1C(=O)N1CCCC(Nc2ccc(F)cc2)C1 (stereo not given)	99*	29	2	-4	-5
Cc1ccc(N(C(=O)Cn2nnc(-c3cccs3)n2)C(C(=O)NC2CCCC2)c2ccncc2)cc1 (stereo not given)	0	60*	-4	-4	-7
COc1ccc(Br)cc1C(=O)Nc1cccc(NC(=O)c2ccco2)c1	-8	-2	64*	3	30
CC(C)C(=O)N(Nc1nc2ccccc2s1)C(=O)C(C)C	64	22	-4	-1	6
COc1ccccc1CNC(=O)CCC1N=C2c3ccccc3N=C(SCC(=O)NCC3CCCO3)N2C1=O (stereo not given)	1	45	4	-1	-3
CNc1nnc(SCC(=O)c2cc(C)n(C3CC3)c2C)s1	92*	.	-6	.	29
Cc1noc(NS(=O)(=O)c2ccc(NC(=O)c3ccc(N4C(=O)c5ccccc5C4=O)cc3)cc2)c1C	-1	16	3	3	-17
CCN(CC)S(=O)(=O)c1cccc(-c2nnc(SCC(=O)c3cc(C)n(C)c3C)o2)c1	1	80*	-1	9	0
Cc1ccc(N(CC(=O)N/N=C/c2cccs2)S(C)(=O)=O)cc1	20	12	-1	-4	12
S=C(NCCN1CCOCC1)Nc1ccc(Nc2ccccc2)cc1	99*	41	-4	4	3
Cc1ccc(C)c(-n2c(-c3csc(C)c3)n[nH]c2=S)c1	30	97*	1	-2	35
CCCN1C=CC(=C/C=C(\C#N)C(=O)OCC)C=C1	99*	26	.	7	.
CCN(C(=O)CSc1n[nH]c(N)n1)c1cccc2ccccc12	6	.	3	.	7
CCc1nc2n[nH]c(N)c2c2c1CSC(C)(C)C2	87*	-9	1	0	-1
COC(=O)c1ccc2c(CCO)c[nH]c2c1	0	-2	-5	-7	-14
Cn1cc(C(=O)N/N=C/C2=C(N3CCOCC3)C(=C\c3ccccc3)/CC2)ccc1=O	89*	0	10	13	2
NC(=O)c1c(NC(=O)c2ccccc2Cl)sc2c1CCC2	91*	.	-5	3	23
CN(C(=O)c1cccc(NC(=O)Cc2cccc(NC(=O)C3CCCN(C(=O)CCc4ccccc4)C3)c2)c1)C1CCC1 (stereo not given)	.	.	-21	.	6
CC1Cc2nc(SCC(=O)N3CCOCC3)n(C)c(=O)c2S1 (stereo not given)	25	27	1	-2	11
CC(=O)Nc1ccc2c(CSc3nnc(N)s3)cc(=O)oc2c1	.	69*	19	-12	22
O=C(CCCN1C(=O)c2ccccc2C1=O)NCCc1ccc(OC(F)F)cc1	3	31	0	-5	23
Cc1n[nH]c(=O)c2c(NC(=O)CSc3c(Cl)cccc3Cl)oc(C)c12	-17	.	8	.	49
COc1cc(S(=O)(=O)N2CCOCC2)cc(C(=O)OCC(=O)NC2CCCCC2)c1OC	.	.	9	.	7
COc1cc(C(=O)N/N=C/c2cccc(Oc3ccccc3)c2)ccc1O	85*	36	0	1	41
SMILES	ALR inh	PHOSPHO1 block	H9c2 protect	M18AAP inhibitor	PfG6PD inh
COc1ccc(-c2nn(-c3ccccc3)cc2C(=O)Nc2nccs2)cc1	-1	8	59*	-4	24
Cc1ccc(OCC(=O)NNC(=O)c2cc(S(=O)(=O)N(C)C)ccc2N2CCCC2)cc1	.	.	-3	.	-35
O=C(CSC1CC(=O)N(c2ccc(C(=O)O)cc2)C1=O)Nc1ccc(Cl)cc1 (stereo not given)	98*	19	8	-31	-22
COc1ccc(N/C=C/C(=O)c2ccccc2)cc1	-6	50	-18	9	6
C=CCn1c(=NC(=O)c2ccc(S(=O)(=O)N3CCc4ccccc4C3)cc2)sc2cc(S(N)(=O)=O)ccc21	-2	5	-2	3	2
O=C(CCSc1nc2ccccc2s1)N/N=C/c1c(O)ccc2ccccc12	-10	2	54*	0	-17
Cc1ccc(N(C(=O)Cn2nnc(-c3ccccc3F)n2)C(C(=O)NC2CCCC2)c2ccncc2)cc1 (stereo not given)	-1	17	1	-1	8
Oc1ccccc1C(=S)N1CCCC1	.	-2	-1	11	15
CNC(=O)c1c(NC(=O)c2ccc(S(=O)(=O)N(C)c3ccccc3)cc2)sc2c1CCN(C(C)C)C2	-14	14	.	13	23
COc1ccccc1C(=O)Nc1nnc(S(=O)(=O)N2CCOCC2)s1	-5	47	6	1	-5
